# Data from PubChem BioAssay AID1159580 (chemical genetic matrix, 2015).
# Out of some 5,500 compounds screened, about 2,000 (36%) were called active. Roughly 18% stayed inconclusive and do not appear here. This is one part of the list. A number with no mark means an inactive call. No stated cut-off is given here; in the data, active means normalized growth mostly below about 0.91 (no sharp cut-off); inconclusive means no clear call, values can overlap the other calls; inactive means mostly above about 0.92.
# Experiment: chemical genetic growth profiling, strain panel (AID 1159580);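 further: tested at 20 µM; growth read once vehicle control cultures reached saturation at 30 °C; 1 = growth at the plate median or of vehicle wells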
# Settings: S. cerevisiae deletion strains, growth OD
# [1] = locus YAL013W, strain DEP1, stronger effect = lower value
# [2] = locus YBR229C, strain ROT2, stronger effect = lower value
# [3] = locus YDL101C, strain DUN1, stronger effect = lower value
# [4] = locus YDR150W, strain NUM1, stronger effect = lower value
# [5] = locus YEL061C, strain CIN8, stronger effect = lower value
# [6] = locus YGR078C, strain PAC10, stronger effect = lower value
# [7] = locus YGR229C, strain SMI1, stronger effect = lower value
# [8] = locus YHR030C, strain SLT2, stronger effect = lower value
# [9] = locus YHR087W, strain rtc3, stronger effect = lower value
# [10] = locus YJR043C, strain POL32, stronger effect = lower value
# [11] = locus YJR075W, strain HOC1, stronger effect = lower value
# [12] = locus YLR039C, strain RIC1, stronger effect = lower value
# [13] = locus YLR058C, strain SHM2 (second series), stronger effect = lower value
# [14] = locus YLR085C, strain ARP6, stronger effect = lower value
# [15] = locus YLR262C, strain YPT6, stronger effect = lower value
# [16] = locus YML094W, strain GIM5, stronger effect = lower value
# [17] = locus YMR219W, strain ESC1, stronger effect = lower value
# [18] = locus YMR263W, strain SAP30, stronger effect = lower value
# [19] = locus YMR307W, strain GAS1, stronger effect = lower value
# [20] = locus YNL153C, strain GIM3, stronger effect = lower value
# [21] = locus YNL298W, strain CLA4 (second series), stronger effect = lower value
# [22] = locus YNL322C, strain KRE1, stronger effect = lower value
# [23] = locus YNR030W, strain Alg12, stronger effect = lower value
# [24] = locus YOL006C, strain TOP1, stronger effect = lower value
# [25] = locus YPL055C, strain LGE1, stronger effect = lower value
# [26] = locus YPL241C, strain CIN2, stronger effect = lower value
# [27] = locus YPR135W, strain CTF4, stronger effect = lower value
# [28] = locus YJL187C, strain SWE1, stronger effect = lower value
smiles,measurement,setting,value
Brc1ccc(-c2ccn[nH]2)s1,normalized growth,[1],0.978
same,normalized growth,[2],0.966
same,normalized growth,[3],0.971
same,normalized growth,[4],1.02
same,normalized growth,[5],0.938
same,normalized growth,[6],0.973
same,normalized growth,[7],0.955
same,normalized growth,[8],0.938
same,normalized growth,[9],0.993
same,normalized growth,[10],1
same,normalized growth,[11],0.971
same,normalized growth,"locus YKL190W, strain CNB1, stronger effect = lower value",0.949
same,normalized growth,[12],0.703 (active)
same,normalized growth,[13],0.963
same,normalized growth,[14],0.721 (active)
same,normalized growth,[15],0.67 (active)
same,normalized growth,[16],0.886
same,normalized growth,[17],0.968
same,normalized growth,[18],1.02
same,normalized growth,[19],0.953
same,normalized growth,"locus YNL128W, strain TEP1, stronger effect = lower value",0.94
same,normalized growth,[20],0.906 (active)
same,normalized growth,[21],0.936
same,normalized growth,[22],0.97
same,normalized growth,[23],0.939
same,normalized growth,[24],0.715 (active)
same,normalized growth,[25],1.07
same,normalized growth,[26],0.525 (active)
same,normalized growth,[27],0.789
CN(C)C=Nc1nnc(SCc2ccc(C(=O)Oc3ccc(F)cc3F)cc2)s1,normalized growth,[1],0.989
same,normalized growth,[2],1.05
same,normalized growth,[3],1.02
same,normalized growth,[4],0.939
same,normalized growth,[5],1.01
same,normalized growth,[6],1.01
same,normalized growth,[7],1.01
same,normalized growth,[8],0.931
same,normalized growth,[9],1.02
same,normalized growth,[28],1.01
same,normalized growth,[10],0.949
same,normalized growth,[11],1.03
same,normalized growth,[12],1.08
same,normalized growth,[13],1.01
same,normalized growth,[14],0.919
same,normalized growth,[15],1.04
same,normalized growth,[16],0.973
same,normalized growth,[17],1.01
same,normalized growth,[18],0.924
same,normalized growth,[19],0.915
same,normalized growth,[20],1.02
same,normalized growth,[21],1
same,normalized growth,[22],1.03
same,normalized growth,[23],0.989
same,normalized growth,[24],1.07
same,normalized growth,[25],0.855
same,normalized growth,[26],0.996
same,normalized growth,[27],0.926
CN(C)C=Nc1nnc(Sc2nc3cc(Cl)ccc3s2)s1,normalized growth,[1],0.939
same,normalized growth,[2],0.958
same,normalized growth,[3],0.977
same,normalized growth,[4],0.968
same,normalized growth,[5],0.93
same,normalized growth,[6],0.983
same,normalized growth,[8],0.631 (active)
same,normalized growth,[9],0.914
same,normalized growth,[28],0.938
same,normalized growth,[10],0.966
same,normalized growth,[11],0.974
same,normalized growth,[12],0.757 (active)
same,normalized growth,[13],0.969
same,normalized growth,[14],0.707 (active)
same,normalized growth,[15],0.826
same,normalized growth,[16],0.909
same,normalized growth,[17],0.932 (active)
same,normalized growth,[18],0.957
same,normalized growth,[20],0.962
same,normalized growth,[21],0.887
same,normalized growth,[22],0.987
same,normalized growth,[23],0.93
same,normalized growth,[24],0.71 (active)
same,normalized growth,[25],0.796 (active)
same,normalized growth,[26],0.848 (active)
same,normalized growth,[27],0.698
CN(C)C=Nc1nnc(Sc2nc3c(Cl)cc(Cl)cc3s2)s1,normalized growth,"locus YAR019C, strain CDC15, stronger effect = lower value",0.959
same,normalized growth,"locus YBL105C, strain PKC1, stronger effect = lower value",0.969
same,normalized growth,"locus YBR135W, strain CKS1, stronger effect = lower value",0.973
same,normalized growth,"locus YBR136W, strain MEC1, stronger effect = lower value",0.968
same,normalized growth,"locus YBR160W, strain CDC28, stronger effect = lower value",0.977
same,normalized growth,"locus YDL017W, strain CDC7, stronger effect = lower value",0.976
same,normalized growth,"locus YDL028C, strain MPS1, stronger effect = lower value",0.975
same,normalized growth,[3],0.972
same,normalized growth,"locus YDL108W, strain KIN28, stronger effect = lower value",0.976
same,normalized growth,"locus YDL132W, strain cdc53, stronger effect = lower value",0.964
same,normalized growth,"locus YDL214C, strain PRR2, stronger effect = lower value",0.97
same,normalized growth,"locus YDR052C, strain DBF4, stronger effect = lower value",0.972
same,normalized growth,"locus YDR054C, strain cdc34, stronger effect = lower value",0.954
same,normalized growth,"locus YDR226W, strain ADK1, stronger effect = lower value",0.961
same,normalized growth,"locus YDR477W, strain SNF1, stronger effect = lower value",0.944
same,normalized growth,"locus YER123W, strain YCK3, stronger effect = lower value",0.953
same,normalized growth,"locus YER133W, strain GLC7, stronger effect = lower value",0.925
same,normalized growth,"locus YFL009W, strain cdc4, stronger effect = lower value",0.963
same,normalized growth,"locus YFL029C, strain CAK1, stronger effect = lower value",0.959
same,normalized growth,"locus YFR003C, strain YPI1, stronger effect = lower value",0.973
same,normalized growth,"locus YFR019W, strain FAB1, stronger effect = lower value",0.975
same,normalized growth,"locus YFR028C, strain CDC14, stronger effect = lower value",0.969
same,normalized growth,"locus YGR040W, strain KSS1, stronger effect = lower value",0.943
same,normalized growth,"locus YGR052W, strain FMP48, stronger effect = lower value",1
same,normalized growth,"locus YGR092W, strain DBF2, stronger effect = lower value",0.929
same,normalized growth,[8],1.11
same,normalized growth,"locus YHR079C, strain IRE1, stronger effect = lower value",0.946
same,normalized growth,"locus YHR082C, strain KSP1, stronger effect = lower value",1.07
same,normalized growth,"locus YHR205W, strain SCH9, stronger effect = lower value",1.01
same,normalized growth,"locus YIL147C, strain SLN1, stronger effect = lower value",0.964
same,normalized growth,"locus YJL095W, strain BCK1, stronger effect = lower value",0.937
same,normalized growth,"locus YJL128C, strain PBS2, stronger effect = lower value",0.944
same,normalized growth,"locus YJL157C, strain FAR1, stronger effect = lower value",0.941
same,normalized growth,"locus YJR016C, strain ILV3, stronger effect = lower value",0.967
same,normalized growth,"locus YJR066W, strain TOR1 (second series), stronger effect = lower value",0.924
same,normalized growth,"locus YJR066W, strain TOR1, stronger effect = lower value",1.01
same,normalized growth,"locus YKL048C, strain ELM1, stronger effect = lower value",1.01
same,normalized growth,"locus YKL067W, strain YNK1, stronger effect = lower value",0.958
same,normalized growth,"locus YKL101W, strain HSL1, stronger effect = lower value",1.01
same,normalized growth,"locus YKL193C, strain SDS22, stronger effect = lower value",0.968
same,normalized growth,"locus YKL203C, strain TOR2, stronger effect = lower value",0.96
same,normalized growth,"locus YLR113W, strain HOG1, stronger effect = lower value",0.964
same,normalized growth,"locus YLR133W, strain CKI1, stronger effect = lower value",0.968
same,normalized growth,"locus YLR403W, strain SFP1, stronger effect = lower value",0.924
same,normalized growth,"locus YML070W, strain DAK1, stronger effect = lower value",0.98
same,normalized growth,"locus YMR001C, strain CDC5, stronger effect = lower value",0.969
same,normalized growth,"locus YMR205C, strain PFK2 (second series), stronger effect = lower value",0.99
same,normalized growth,"locus YMR277W, strain FCP1, stronger effect = lower value",0.962
same,normalized growth,"locus YNL006W, strain LST8, stronger effect = lower value",0.969
same,normalized growth,"locus YNL020C, strain ARK1, stronger effect = lower value",0.966
same,normalized growth,"locus YNL161W, strain CBK1, stronger effect = lower value",0.967
same,normalized growth,"locus YNL183C, strain NPR1, stronger effect = lower value",0.995
same,normalized growth,"locus YNL207W, strain RIO2, stronger effect = lower value",0.959
same,normalized growth,"locus YNL222W, strain SSU72, stronger effect = lower value",0.97
same,normalized growth,"locus YNL307C, strain MCK1 (second series), stronger effect = lower value",0.979
same,normalized growth,"locus YOL078W, strain AVO1, stronger effect = lower value",0.973
same,normalized growth,"locus YOL136C, strain PFK27, stronger effect = lower value",0.984
same,normalized growth,"locus YOR061W, strain CKA2, stronger effect = lower value",0.944
same,normalized growth,"locus YOR119C, strain RIO1, stronger effect = lower value",1
same,normalized growth,"locus YOR231W, strain MKK1, stronger effect = lower value",0.954
same,normalized growth,"locus YOR329C, strain SCD5, stronger effect = lower value",0.968
same,normalized growth,"locus YPL031C, strain PHO85, stronger effect = lower value",0.9
same,normalized growth,"locus YPL153C, strain RAD53, stronger effect = lower value",0.913
same,normalized growth,"locus YPL204W, strain HRR25, stronger effect = lower value",0.903
same,normalized growth,"locus YPL209C, strain IPL1, stronger effect = lower value",0.975
same,normalized growth,"locus YPL256C, strain CLN2, stronger effect = lower value",1.1
same,normalized growth,"locus YPR025C, strain CCL1, stronger effect = lower value",0.971
same,normalized growth,"locus YPR106W, strain ISR1, stronger effect = lower value",0.98
same,normalized growth,"locus YPR111W, strain DBF20, stronger effect = lower value",0.957
same,normalized growth,"strain NNK1, stronger effect = lower value",0.974
same,normalized growth,"strain TSCII, stronger effect = lower value",0.957
C[C@H](O)C(=O)C1=Nc2c(nc(N)[nH]c2=O)NC1,normalized growth,[1],0.952
same,normalized growth,"locus YAL040C, strain CLN3, stronger effect = lower value",0.966
same,normalized growth,"locus YCL061C, strain MRC1 (second series), stronger effect = lower value",0.983
same,normalized growth,"locus YDR363W, strain ESC2, stronger effect = lower value",0.952
same,normalized growth,"locus YER002W, strain NOP16, stronger effect = lower value",1.04
same,normalized growth,[6],0.998
same,normalized growth,[11],0.98
same,normalized growth,[18],0.983
same,normalized growth,[19],0.983
same,normalized growth,"locus YNL175C, strain NOP13, stronger effect = lower value",1.01
same,normalized growth,"locus YNL197C, strain WHI3, stronger effect = lower value",1.01
same,normalized growth,"locus YNL224C, strain SQS1, stronger effect = lower value",0.997
same,normalized growth,[22],0.955
same,normalized growth,"locus YOR083W, strain WHI5 (second series), stronger effect = lower value",0.996
same,normalized growth,[25],0.971
